# G9a inh: qHTS Assay for Inhibitors of Histone Lysine Methyltransferase G9a. Histone-lysine N-methyltransferase EHMT2 (Homo sapiens), Q96KQ7. G9a H3K9 monomethylation, AlphaScreen, 2 h. AID 504332, 2011. Potency, µM (series often up to 102 µM), for the others: at the top dose activity, negative = inhibition, usual class: inhibitors. hit rate 8.8% among 350,000; further: potency means the concentration at half of the fitted maximal effect; on the % scale 0 is the no-effect control and ±100 the full control effect; nearly all actives have a fitted effect of over 75% in size
#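 Quantitative HTS format: methyltransferase activity on a biotin-tagged H3K9 peptide is measured by AlphaScreen, using a rabbit anti-monomethyl-H3K9 antibody with streptavidin donor and anti-IgG acceptor beads. Final levels are 20 nM enzyme, 500 nM peptide, 20 uM SAM; 2 h RT.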
# PLK1 PBD inh: qHTS for Inhibitors of PLK1-PDB (polo-like kinase 1 - polo-box domain): Primary Screen. Serine/threonine-protein kinase PLK1 (Homo sapiens), P53350. Plk1 PBD binding of FITC phosphopeptide, fluorescence polarization. Potency, µM, inactives show max response, negative = inhibition, hits mostly inhibitors. hit rate 2.8% among 360,000. AID 720504, 2013; further: potency means the concentration at half of the fitted maximal effect; series mostly up to about 57 µM; on the % scale 0 is the no-effect control and ±100 the full control effect; nearly all actives have a fitted effect of over 65% in size
# PI5P4K alpha inh: qHTS for Inhibitors of phosphatidylinositol 5-phosphate 4-kinase (PI5P4K). Phosphatidylinositol 5-phosphate 4-kinase type-2 alpha (Homo sapiens), P48426. PI5P4Kalpha enzyme, ADP-Glo luminescence, 60 min; active compounds read low. max response, %. hit rate 1.2% among 330,000. AID 652105, 2013; active means max response of -50% or lower; inconclusive means between -30% and -50%; inactive means -30% or higher; further: value at the top dose of about 77 µM; on the % scale 0 is the no-effect control and ±100 the full control effect
#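 ADP-Glo luminescence end-point read after a 60 min room-temperature kinase reaction of PI5P4Kalpha plus substrate, initiated with ATP at 5 microM final. Buffer: 0.038 M HEPES pH 7.4, EGTA, 0.1% CHAPS, 5% DMSO.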
# BAZ2B inh: qHTS Assay for Inhibitors of BAZ2B. Bromodomain adjacent to zinc finger domain protein 2B (Homo sapiens), Q9UIF8. AlphaScreen BAZ2B-H3K14Ac peptide displacement. Potency, µM (doses to about 114 µM), without a hit: top-dose activity change, negative = inhibition, usual class: inhibitors. hit rate 4.4% among 360,000; further: potency means the concentration at half of the fitted maximal effect; on the % scale 0 is the no-effect control and ±100 the full control effect; nearly all actives have a fitted effect of over 60% in size
#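 Protein-peptide AlphaScreen: BAZ2B 50 nM, b-H3K14Ac 50 nM, 1x PBS pH 7.4 + 0.01% Tween-20. Preincubation 30 min RT; cpd 30 min RT (top 110 uM); beads 20 min RT, light-protected.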
# JMJD2A Tudor inh: qHTS Assay for Inhibitors of JMJD2A-Tudor Domain | Lysine-specific demethylase 4A (Homo sapiens), O75164 | AlphaScreen JMJD2A-Tudor / H3K4me3 peptide binding | Potency, µM (highest dose often 114 µM), inactives show top-dose activity change, negative = inhibition, actives largely listed as inhibitors | hit rate 4.4% among 390,000 | AID 504339, 2011; further: potency means the concentration at half of the fitted maximal effect; on the % scale 0 is the no-effect control and ±100 the full control effect; nearly all actives have a fitted effect of over 50% in size
# Target sequence (O75164 whole entry, looked up, the tested form may be a part): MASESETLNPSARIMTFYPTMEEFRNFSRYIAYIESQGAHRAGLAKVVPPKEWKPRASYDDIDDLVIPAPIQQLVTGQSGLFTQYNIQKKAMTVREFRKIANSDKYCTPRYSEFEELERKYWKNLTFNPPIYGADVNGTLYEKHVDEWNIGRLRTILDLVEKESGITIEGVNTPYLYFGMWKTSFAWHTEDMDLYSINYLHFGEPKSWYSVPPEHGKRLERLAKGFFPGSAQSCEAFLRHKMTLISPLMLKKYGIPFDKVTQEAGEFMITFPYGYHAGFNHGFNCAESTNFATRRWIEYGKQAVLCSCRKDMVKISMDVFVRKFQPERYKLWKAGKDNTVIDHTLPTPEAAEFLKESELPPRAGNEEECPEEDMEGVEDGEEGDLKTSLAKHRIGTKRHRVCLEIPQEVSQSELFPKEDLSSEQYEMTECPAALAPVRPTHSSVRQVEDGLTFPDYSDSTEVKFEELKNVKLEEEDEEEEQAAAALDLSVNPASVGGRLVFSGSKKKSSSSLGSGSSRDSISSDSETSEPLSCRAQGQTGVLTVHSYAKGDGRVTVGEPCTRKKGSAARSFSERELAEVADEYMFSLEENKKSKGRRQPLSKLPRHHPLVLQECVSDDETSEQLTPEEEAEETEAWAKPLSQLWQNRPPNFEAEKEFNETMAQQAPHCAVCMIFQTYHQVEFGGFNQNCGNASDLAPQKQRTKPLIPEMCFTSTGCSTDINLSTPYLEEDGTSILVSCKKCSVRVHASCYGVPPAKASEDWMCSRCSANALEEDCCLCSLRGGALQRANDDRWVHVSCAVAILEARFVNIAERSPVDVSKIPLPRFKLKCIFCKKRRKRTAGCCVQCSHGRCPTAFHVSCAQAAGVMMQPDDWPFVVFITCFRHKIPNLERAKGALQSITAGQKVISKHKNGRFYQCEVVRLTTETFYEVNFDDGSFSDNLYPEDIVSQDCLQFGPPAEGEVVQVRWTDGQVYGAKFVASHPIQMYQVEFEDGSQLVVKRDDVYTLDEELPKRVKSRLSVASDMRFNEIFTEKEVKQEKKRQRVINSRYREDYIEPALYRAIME
# HP1b chromo inh: HTS for Inhibitors of HP1-beta Chromodomain Interactions with Methylated Histone Tails; Potency, µM (doses to about 114 µM), for the others: at the top dose activity change, negative = inhibition, usual class: inhibitors; AlphaScreen HP1-beta / biotin-H3K9me3 peptide binding; AID 540317, 2011; Chromobox protein homolog 1 (Homo sapiens), P83916; hit rate 0.56% among 390,000; further: potency means the concentration at half of the fitted maximal effect; nearly all actives have a fitted effect of over 70% in size
#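 Compound inhibition of the preformed complex between 50 nM HP1-beta and 50 nM biotinylated H3K9me3 peptide was read by AlphaScreen. Buffer was PBS pH 7.4 with 0.01% Tween-20. Incubations ran 30 min at room temperature, with 10 ug/mL donor/acceptor beads.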
# Starred values were filed as active, the others as inactive; ? = inconclusive; · = no result given; [ ] = another dose, or the depositor's remark. Most compounds without a hit are left out; they make up all but 12% or so of the library. Unless noted, the call rests on the fitted dose curve; in most records, active means well fitted curve in the direction sought with a large enough effect; inconclusive means small, poorly fitted or top-dose-only effect, or another doubt; inactive means no such curve, though single readings can be large; an effect the other way counts as inactive or inconclusive.
SMILES,G9a inh,PLK1 PBD inh,PI5P4K alpha inh,BAZ2B inh,JMJD2A Tudor inh,HP1b chromo inh
Cc1ccc2nc(Cl)c3cc(C(=O)NCCCN(C)Cc4ccccc4)sc3c2c1,?,·,·,22.4µM*,?,-10.0%
CCN(CC)c1cc(NCCO)c([N+](=O)[O-])c2nonc12,·,-1.9%,-0.8,-11.2%,-13.9%,28.1%
COc1cc(C2c3sc(=O)[nH]c3SC3C(=O)N(c4ccc(Br)cc4)C(=O)C32)ccc1O (stereo not given),?,-19.9%,-9.9,?,?,-9.7%
O=C(O)c1ccc(N2CCN(C(c3ccccc3)c3ccccc3)CC2)c([N+](=O)[O-])c1,31.6µM*,?,2.3,?,?,-10.3%
COc1ccc(OCC(=O)NNC(=S)NC(=O)c2ccc([N+](=O)[O-])cc2)cc1,1.12µM*,23.8µM*,?,-15.6%,-24.7%,-16.5%
O=C(Nc1nc(-c2ccccc2)cs1)c1ccc(Br)o1,?,29.9µM*,-9.2,-29.8%,-30.8%,?
O=C(Nc1nc(-c2ccccn2)cs1)c1ccc(Br)s1,50.1µM*,-3.1%,·,35.5µM*,?,23.1%
CC(C)Sc1nc(N)c2c3c(sc2n1)CN(C)CC3,3.16µM*,26.7µM*,8.6,5.8%,-16.8%,31.6%
CCOC(=O)c1cc(C#N)c(=S)[nH]c1C,10µM*,-3.9%,-26.3,-25.5%,39.8µM*,23.2%
COc1cc(/C=C2/C(=N)N3OC(C)=CC3=NC2=O)ccc1OC(=O)c1ccco1,-34.7%,-4.5%,-11.8,-5.0%,-12.1%,4.1%
Cc1ccc(S(=O)(=O)/N=C2/NC(=O)/C(=C\c3ccccc3)S2)cc1,·,23.8µM*,-18.1,·,-30.1%,-4.6%
COc1ccc(-c2nnc3sc(CCN4C(=O)c5ccccc5C4=O)nn23)cc1,44.7µM*,-28.3%,-29.5,8.6%,-17.7%,-8.0%
CCCOc1ccc(C2C(C(=O)/C=C/c3ccco3)=C(O)C(=O)N2CCN2CCOCC2)cc1OC (stereo not given),44.7µM*,-15.0%,5.7,·,?,2.8%
CN(CCc1ccccn1)S(=O)(=O)c1ccc(F)cc1,7.08µM*,-5.8%,-7.5,44.7µM*,5.62µM*,28.2µM*
CC(C)c1ccc(C(=O)Nc2cc(-c3ccccc3F)nn2-c2ccccc2)cc1,13.1%[59 µM],·,·,7.3%,-6.8%,14.9%[57 µM]
O=C1/C(=C\c2ccco2)SC(=S)N1Cc1ccccc1,25.3%[0.501 µM],-14.5%,-16.4,11.2µM*,50.1µM*,?
Cc1ccccc1Cn1c(=O)n(CCCCC(=O)NCCc2ccccc2)c(=O)c2ccccc21,-2.2%[59 µM],·,·,-0.6%,-8.2%,38.3%
CCCc1cc(C(=O)NNC(=S)Nc2cccc(C)c2)cs1,8.91µM*,-16.5%,-7.9,-23.7%,-24.6%,?
COc1ccc(N/N=C(\C=N\O)C(=O)c2ccc(OC)cc2)cc1,50.1µM*,2.3%,0.8,39.8µM*,?,-7.8%
CN(C)S(=O)(=O)c1cccc(-n2sc3ccccc3c2=O)c1,-127.9%,1.19µM*,-91.2*,4.47µM*,14.1µM*,-12.3%
Cc1ccc(NC(=O)CC2Sc3ccc(C(F)(F)F)cc3NC2=O)cc1 (stereo not given),-4.5%[59 µM],·,·,-2.1%,-11.3%,60.7%
CCOC(=O)C(=O)c1csc(NC(=O)CCSc2ccc(C)cc2)n1,70.8µM*,-11.2%,2.9,·,-16.1%,23.9%
CN(C(=O)c1ccccc1Cl)c1ccccc1C(=O)NCCc1ccccc1,3.1%,-0.9%,-4.5,-19.2%,-9.0%,10.6%
CCc1ccccc1NC(=O)CSc1nnc(-c2cc(OC)c(OC)c(OC)c2)o1,-6.0%[59 µM],·,·,7.2%,-4.0%,37.6%
COc1cc(F)ccc1-c1cc(C(=O)NCc2ccc(C(F)(F)F)cc2)[nH]n1,·,1.9%,4.3,·,·,·
CCn1cc(C(=O)OCC(=O)Nc2cc(Cl)ccc2OC)c(=O)c2ccc(C)nc21,-3.0%[59 µM],·,·,-2.0%,-9.9%,26.1%

# High-throughput results deposited in PubChem BioAssay by National Center for Advancing Translational Sciences (NCATS).
